The values below come from PubChem BioAssay.

Assay [1] can be described thus: small molecules captured by biotinylated probe aFSTL3 – biochemical, small-molecule microarray, fluorescence 635/667, stem cell growth factor project, primary screen (AID 1064).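 Also: measures binding of the biotinylated anti-FSTL3 antibody to printed compounds.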 Particulars: higher = more signal.
A short description of assay [2]: binders from COS7 lysate, DM2A8 probe, primary screen, torsin A project, cell lysate, small-molecule microarray, fluorescence 635/667 (AID 1065). Conditions: higher = more signal, COS7 lysate expressing mutant human TOR1A.
The nature of assay [3]: small molecules captured by biotinylated probe aFGF2 – biochemical, small-molecule microarray, fluorescence 635/667, stem cell growth factor project, primary screen (AID 1067).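 Also: measures binding of biotinylated aFGF2 protein to printed compounds on slides; z-score merges feature fluorescence and signal-to-noise across triplicate slides.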 Conditions: higher = more signal.
A short description of assay [4]: small molecules captured by biotinylated probe aFGF10 – biochemical, small-molecule microarray, fluorescence 635/667, stem cell growth factor project, primary screen (AID 1071).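 Also: score merges 667 nm spot intensity and signal to noise from triplicate slides.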 Conditions: higher = more signal.
For assay [5], the target named is Neurogenic locus notch homolog protein 2 (Homo sapiens) (UniProt Q04721). The assay can be described thus: small molecules binding Notch2 protein – biochemical, small-molecule microarray, 635 nm fluorescence, stem cell growth factors, primary screen (AID 1073). Particulars: higher = more signal.
Assay [6] has as its target Pro-neuregulin-1, membrane-bound isoform (Homo sapiens) (UniProt Q02297). The assay can be described thus: small molecules binding neuregulin-1 protein – biochemical, small-molecule microarray, fluorescence 635/667, psychiatric disease protein project, primary screen (AID 1075).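 Also: score combines 667 nm spot fluorescence with signal to noise.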 Particulars: NRG1 binding, 635 nm fluorescence, higher = more signal.
The test system of assay [7] is Neuregulin-1 EGF-like domain. As to the kind of experiment: small molecules binding NRG1 EGF domain – biochemical, small-molecule microarray, 635 nm fluorescence, primary screen (AID 1081).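 Also: binding of the protein to compounds printed on small-molecule microarray slides.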 Conditions: higher = more signal.
A short description of assay [8]: FRG1 expression reporter modulators in myotubes – cell-based, C2C12 myotubes, firefly/Renilla luciferase, luminescence, FRG1 inhibition for FSHD, primary screen (AID 1084). Particulars: FRG1 promoter luciferase, higher = more signal, called active from +8 up or from −8 down.
Assay [9] in a line: small molecules captured by biotinylated probe aFST – biochemical, small-molecule microarray, fluorescence 635/667, stem cell growth factor project, primary screen (AID 1086).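 Also: score merges 667 nm fluorescence with signal-to-noise of each printed compound spot.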 Particulars: higher = more signal.
Assay [10] can be described thus: binders of probe aHhip on microarray, primary screen, stem cell growth factor project, biochemical, small-molecule microarray, fluorescence 635/667 (AID 1087).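 Also: score merges spot fluorescence at 667nm with spot signal to noise ratio.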 Conditions: higher = more signal.
Assay [11] deals with PRMT1 (protein arginine N-methyltransferase 1). The assay can be described thus: small molecules binding arginine methyltransferase PRMT1 – biochemical, small-molecule microarray, 635 nm fluorescence, primary screen (AID 1088).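 Also: binding of Prmt1 protein to compounds spotted on small-molecule microarray slides.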 Particulars: higher = more signal.
Assay [12] is described as follows: growth effects on S. cerevisiae YJM789 – YJM789 clinical isolate, OD600, 24 h, basal, primary screen (AID 1089).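 Also: growth of clinical yeast isolate S. cerevisiae YJM 789 seeded 1000 cells per well; test concentration not given here.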 Conditions: higher = more signal, called active from +8 up or from −8 down.
Assay [13] in a line: S. pombe growth modifiers, basal conditions – strain 972, OD600, 24 h, no modulator, primary screen (AID 1090).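 Also: basal condition with compound alone and no growth modifier present; test concentration not given here.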 Conditions: S. pombe 972 growth, higher = more signal, called active from +8 up or from −8 down.
The nature of assay [14]: budding yeast growth modifiers under rapamycin – strain BY4716, OD600, 96 h, primary screen (AID 1091). Also: test concentration not given here. Particulars: S. cerevisiae BY4716 + rapamycin, higher = more signal, called active from +8 up or from −8 down.
The target in assay [15] is Torsin-1A-interacting protein 2 (Homo sapiens) (UniProt Q8NFQ8). The assay can be described thus: small molecules binding lysate-expressed LULL1 – cell lysate, human LULL1 lysate, 635/667 nm fluorescence, primary screen (AID 1092).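 Also: probe is lysate of COS7 cells overexpressing human LULL1; score merges per-feature 667 nm fluorescence with signal-to-noise.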 Conditions: small-molecule microarray, hLULL1 lysate binding, 635 nm fluorescence; higher = more signal.
Assay [16] can be described thus: optical density change of DRC41 E. coli – strain DRC41, OD650, 24 h, E. coli filamentation project, primary screen (AID 1093).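 Also: MC1000 strain lacking acrAB efflux and sulA so SOS filamentation is blocked; test concentration not given here.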 Conditions: E. coli DRC41 growth, higher = more signal, called active from +8 up or from −8 down.
The nature of assay [17]: probe aLefty2 binding to arrayed compounds – biochemical, biotinylated probe, 635/667 nm fluorescence, primary screen (AID 1094).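 Also: score merges spot fluorescence near 667 nm with spot signal-to-noise ratio.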 Particulars: small-molecule microarray, higher = more signal.
Assay [18] concerns Noggin (protein binding on small-molecule microarray). As to the kind of experiment: small molecules binding Noggin protein – biochemical, 635/667 nm fluorescence, primary screen (AID 1095).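 Also: score merges 667 nm feature fluorescence with signal to noise over triplicate slides.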 Particulars: 635 nm fluorescence, higher = more signal.
Assay [19] concerns the target Neurogenic locus notch homolog protein 3 (Homo sapiens) (UniProt Q9UM47). As to the kind of experiment: small molecules binding NOTCH3 protein – biochemical, 635/667 nm fluorescence, primary screen (AID 1096). Particulars: small-molecule microarray, 635 nm fluorescence, higher = more signal.
The nature of assay [20]: probe aEGFR binding to arrayed compounds – biochemical, biotinylated probe, 635/667 nm fluorescence, primary screen (AID 1097).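 Also: probe is a biotinylated anti-EGFR antibody binding compounds printed on slides; score combines fluorescence near 667 nm and signal to noise of each spot.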 Conditions: small-molecule microarray, higher = more signal.

Structures are written as SMILES. The source made the active and inactive calls.

Pro-neuregulin-1, membrane-bound isoform (Homo sapiens), sequence (Q02297 whole entry, looked up, the tested form may be a part, canonical isoform): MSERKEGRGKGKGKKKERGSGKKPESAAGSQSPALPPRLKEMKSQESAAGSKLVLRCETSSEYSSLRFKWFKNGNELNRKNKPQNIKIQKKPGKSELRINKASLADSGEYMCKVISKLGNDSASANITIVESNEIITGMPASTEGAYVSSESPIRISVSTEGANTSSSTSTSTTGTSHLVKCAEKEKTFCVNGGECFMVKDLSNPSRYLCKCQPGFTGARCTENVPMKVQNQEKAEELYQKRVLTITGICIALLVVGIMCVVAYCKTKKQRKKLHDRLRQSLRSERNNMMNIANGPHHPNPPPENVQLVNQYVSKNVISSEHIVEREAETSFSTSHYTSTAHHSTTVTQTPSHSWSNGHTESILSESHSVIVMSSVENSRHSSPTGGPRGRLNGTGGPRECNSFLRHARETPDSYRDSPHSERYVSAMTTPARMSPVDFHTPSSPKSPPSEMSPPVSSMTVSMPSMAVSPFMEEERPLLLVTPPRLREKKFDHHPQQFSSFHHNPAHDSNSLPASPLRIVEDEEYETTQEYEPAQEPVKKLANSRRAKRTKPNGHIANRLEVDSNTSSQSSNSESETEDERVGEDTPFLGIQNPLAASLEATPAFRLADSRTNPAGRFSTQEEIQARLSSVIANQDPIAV
Torsin-1A-interacting protein 2 (Homo sapiens), sequence (Q8NFQ8 whole entry, looked up): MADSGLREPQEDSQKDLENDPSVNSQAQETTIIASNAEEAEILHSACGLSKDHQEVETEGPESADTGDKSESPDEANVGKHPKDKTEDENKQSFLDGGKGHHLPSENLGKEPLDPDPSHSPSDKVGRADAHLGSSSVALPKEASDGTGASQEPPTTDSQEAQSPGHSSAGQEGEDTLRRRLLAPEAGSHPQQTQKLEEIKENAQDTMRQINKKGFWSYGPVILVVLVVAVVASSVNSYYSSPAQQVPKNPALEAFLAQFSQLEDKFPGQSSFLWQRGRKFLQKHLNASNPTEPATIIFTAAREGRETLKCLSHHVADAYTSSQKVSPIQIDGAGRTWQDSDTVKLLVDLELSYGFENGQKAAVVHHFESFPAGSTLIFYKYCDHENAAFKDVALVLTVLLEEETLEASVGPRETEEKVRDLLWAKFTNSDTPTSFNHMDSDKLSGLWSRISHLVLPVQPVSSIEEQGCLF
Neurogenic locus notch homolog protein 3 (Homo sapiens), sequence (Q9UM47 whole entry, looked up): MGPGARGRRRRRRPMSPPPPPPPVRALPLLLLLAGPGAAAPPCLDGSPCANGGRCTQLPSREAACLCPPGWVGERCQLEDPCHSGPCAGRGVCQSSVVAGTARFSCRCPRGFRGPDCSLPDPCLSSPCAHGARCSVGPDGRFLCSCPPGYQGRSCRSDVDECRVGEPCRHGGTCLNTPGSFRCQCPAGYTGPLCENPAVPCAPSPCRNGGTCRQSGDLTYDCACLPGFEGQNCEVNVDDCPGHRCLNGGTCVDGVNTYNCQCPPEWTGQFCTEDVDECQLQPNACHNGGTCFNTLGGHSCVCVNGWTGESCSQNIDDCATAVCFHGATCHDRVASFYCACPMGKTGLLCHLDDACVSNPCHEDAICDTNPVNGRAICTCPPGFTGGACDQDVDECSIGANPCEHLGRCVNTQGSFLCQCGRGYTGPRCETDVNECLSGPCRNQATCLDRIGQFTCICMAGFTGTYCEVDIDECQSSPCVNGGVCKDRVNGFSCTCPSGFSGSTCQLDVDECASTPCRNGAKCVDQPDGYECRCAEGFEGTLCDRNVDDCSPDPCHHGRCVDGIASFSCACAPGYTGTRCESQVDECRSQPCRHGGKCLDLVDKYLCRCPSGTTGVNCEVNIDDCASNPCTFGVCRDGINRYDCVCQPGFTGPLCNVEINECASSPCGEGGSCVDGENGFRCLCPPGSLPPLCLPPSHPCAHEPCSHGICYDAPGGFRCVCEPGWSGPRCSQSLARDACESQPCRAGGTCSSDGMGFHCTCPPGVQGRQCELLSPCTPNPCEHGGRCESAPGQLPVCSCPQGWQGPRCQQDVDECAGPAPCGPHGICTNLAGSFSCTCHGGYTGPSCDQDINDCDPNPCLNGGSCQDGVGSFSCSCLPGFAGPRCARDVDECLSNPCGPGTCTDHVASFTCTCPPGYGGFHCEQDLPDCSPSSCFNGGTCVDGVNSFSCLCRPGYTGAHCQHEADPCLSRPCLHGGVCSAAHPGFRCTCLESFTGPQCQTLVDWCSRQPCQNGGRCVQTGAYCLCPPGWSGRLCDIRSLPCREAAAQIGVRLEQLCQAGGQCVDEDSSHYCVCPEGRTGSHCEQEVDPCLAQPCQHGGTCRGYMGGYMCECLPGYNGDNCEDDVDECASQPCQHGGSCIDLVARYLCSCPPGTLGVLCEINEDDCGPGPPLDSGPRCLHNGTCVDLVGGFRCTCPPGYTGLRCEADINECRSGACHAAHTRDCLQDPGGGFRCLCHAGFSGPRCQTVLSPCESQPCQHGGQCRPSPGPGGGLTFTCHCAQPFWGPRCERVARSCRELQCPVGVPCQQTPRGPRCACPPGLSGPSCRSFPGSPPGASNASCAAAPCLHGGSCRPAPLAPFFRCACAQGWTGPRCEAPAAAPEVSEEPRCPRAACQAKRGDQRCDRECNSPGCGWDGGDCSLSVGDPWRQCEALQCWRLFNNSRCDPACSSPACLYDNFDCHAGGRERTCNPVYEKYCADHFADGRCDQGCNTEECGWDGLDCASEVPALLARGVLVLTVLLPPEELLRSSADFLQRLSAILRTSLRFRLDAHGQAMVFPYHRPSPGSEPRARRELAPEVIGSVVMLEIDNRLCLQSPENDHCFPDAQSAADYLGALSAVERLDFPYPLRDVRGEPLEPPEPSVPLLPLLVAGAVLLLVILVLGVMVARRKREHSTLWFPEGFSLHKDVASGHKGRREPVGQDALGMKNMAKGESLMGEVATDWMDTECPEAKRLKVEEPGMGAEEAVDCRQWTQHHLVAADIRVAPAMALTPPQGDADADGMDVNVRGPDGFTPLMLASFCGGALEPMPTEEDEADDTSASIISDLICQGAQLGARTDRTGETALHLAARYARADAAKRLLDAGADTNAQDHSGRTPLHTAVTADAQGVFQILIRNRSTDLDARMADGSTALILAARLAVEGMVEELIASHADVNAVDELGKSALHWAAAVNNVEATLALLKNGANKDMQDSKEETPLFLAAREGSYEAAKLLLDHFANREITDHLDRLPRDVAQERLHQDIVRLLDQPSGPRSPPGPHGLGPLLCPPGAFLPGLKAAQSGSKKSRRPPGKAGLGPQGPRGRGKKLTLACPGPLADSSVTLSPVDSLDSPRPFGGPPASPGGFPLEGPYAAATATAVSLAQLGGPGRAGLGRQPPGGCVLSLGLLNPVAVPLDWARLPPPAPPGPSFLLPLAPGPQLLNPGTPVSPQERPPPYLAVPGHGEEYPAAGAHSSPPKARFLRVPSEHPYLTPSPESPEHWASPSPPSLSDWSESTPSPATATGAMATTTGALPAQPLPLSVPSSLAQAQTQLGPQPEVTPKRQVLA

As to `CCCCCCc1nc(-c2ccc(-c3ccc(Cl)c(Cl)c3)o2)cc2c1[Si](C(C)C)(C(C)C)O[C@H]2c1ccccc1`, the composite z-score in assay [1] is 0.0771; in [2] it was -0.543; in assay [3], -0.116; in assay [4], -0.379; in assay [5], -0.797; in assay [6], 0.501. Moreover, the composite z-score in [7] was -0.412; in assay [9], -0.265; in [10], 0.0505; in assay [11] it was 0.287; in assay [15] it was 0.424; in [17], -0.196. Besides, the figures for the composite z-score in assay [18], in assay [19] and in assay [20] were 0.0792, -0.34 and -0.249, respectively. The z-score in [8] was 0.213 (inactive); in [12] it was -0.124 (inactive); in [13], -0.45 (inactive); in assay [14], -1.35 (inactive); in [16] it was 0.488 (inactive).

Take `O=C1C2C=CC(C(O)c3cc(C(F)(F)F)cc(C(F)(F)F)c3)N(Nc3ccccc3)C2C(=O)N1c1ccccc1` (stereo not given): the composite z-score in assay [1] was 0.281; in [2], 1.2; in assay [3], -0.0064; in [4], 0.35; in assay [5], 0.649; in assay [6], 1.8. Moreover, the composite z-score in assay [7] was 1.12; in assay [9], 0.664; in assay [10] it was -0.0994; in [11] it was 1.29; in [15] it was 3.23; in assay [17], -0.0156. Further, the composite z-score is -0.105 in assay [18], 0.581 in assay [19] and -0.0536 in [20]. The z-score in [8] was 0.995 (inactive); in [12], 1 (inactive); in assay [13], -0.158 (inactive); in assay [14], 3.15 (inactive); in assay [16], -0.747 (inactive).

Consider `COC(=O)c1c2oc(c1C(=O)OC)C(=O)N[C@@H](C(C)C)Cn1cc(nn1)C1(CCCCC1)NC(=O)N[C@H](CO)CC2`, for which the composite z-score in [1] was -0.458; in assay [2], 0.104; in [3] it was -0.124; in [4], 0.471; in assay [5], -0.178; in assay [6] it was 0.356. The composite z-score in [7] was 0.859; in assay [9], -0.0464; in [10], 0.0881; in assay [11], 0.523; in assay [15], 1.41; in [17], -0.116. In addition, the composite z-score is 1.59 in [18], 0.171 in assay [19] and -0.163 in assay [20]. The z-score in assay [8] was -0.965 (inactive); in [12] it was -0.301 (inactive); in assay [13] it was -0.772 (inactive); in assay [14] it was -0.538 (inactive); in assay [16], 1.29 (inactive).

Turning to `COCCCNC(=O)[C@@]1(Sc2ccc(C)cc2)CC(=O)N(Cc2ccccc2Cl)[C@@H]1c1ccc(CO)cc1`, the composite z-score in assay [1] is 0.59; in assay [2], 2.15; in assay [3], -0.119; in assay [4] it was 0.429; in [5], 0.307; in assay [6], 1.14. Also, the composite z-score is 0.938 in [7]; 0.393 in [9]; -0.0645 in [10]; 1.54 in [11]; 2.74 in assay [15]; 0.0112 in assay [17]. Besides, the composite z-score is 1.05 in assay [18], 1.12 in assay [19] and -0.0874 in assay [20]. The z-score is -2.45 (inactive) in assay [8]; -0.15 (inactive) in assay [12]; -0.429 (inactive) in assay [13]; -0.439 (inactive) in assay [14]; -1.29 (inactive) in [16].

For `C=C(CCCC)C(=O)CC[C@@H](OC(C)=O)c1ccc(CO)o1`, the composite z-score is -0.327 in assay [1]; 0.349 in [2]; -0.0729 in assay [3]; 0.726 in assay [4]; -0.426 in assay [5]; -0.306 in assay [6]. Further, the composite z-score in assay [7] was -0.0318; in assay [9], 0.911; in assay [10] it was 0.0505; in assay [11], 1.54; in assay [15], -0.0891; in assay [17], -0.241. Further, the composite z-score in [18] is 1.52; in assay [19], 0.582; in assay [20] it was -0.162. Besides, the z-score was 0.514 (inactive) in [8]; -4.06 (inactive) in assay [12]; -15.4 (active) in assay [13]; -2.36 (inactive) in assay [14]; 0.246 (inactive) in [16].
